{"source": "paper PMC13083723", "about": "(Patterns, 2026)", "note": "In all, about 5,400 compounds went through this assay and about 190 (3.5%) showed an effect of 50% or more. Only a selection was taken, and strong results are over-represented in it overall.", "data": [{"system": "Vero-E6", "experiment": "primary screen, phospholipidosis by LipidTOX staining; higher = more effect of the substance", "settings": "10 µM", "procedure,_shortened": "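Single-concentration screen at 10 μM, with DMSO 0.1 v/v % and amiodarone 10 μM as controls. Read-out is LipidTOX Red phospholipid staining, which tolerates aldehyde fixation, in Vero-E6 cells.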", "units": {"result_ITMP": "%"}, "values": [{"compound": "O=C([O-])C(=O)[O-].[NH-][C@@H]1CCCC[C@H]1[NH-].[Pt+4]", "result_ITMP": 22.9}, {"compound": "COc1cc[nH]c2ncc(C(=O)C(=O)N3CCN(C(=O)c4ccccc4)C[C@H]3C)c1-2", "result_ITMP": -6.29}, {"compound": "CS(=O)(=O)CCNCc1ccc(-c2ccc3ncnc(Nc4ccc(OCc5cccc(F)c5)c(Cl)c4)c3c2)o1", "result_ITMP": 91.4}, {"compound": "COc1cc2cc(c1Cl)N(C)C(=O)C[C@H](OC(=O)C(C)C)[C@]1(C)O[C@H]1[C@H](C)[C@@H]1C[C@@](O)(NC(=O)O1)[C@H](OC)/C=C/C=C(\\C)C2", "result_ITMP": -0.8}, {"compound": "COc1ccccc1N1CCN(CCCCN2C(=O)c3ccccc3C2=O)CC1", "result_ITMP": -0.85}, {"compound": "Cc1ccc(C(=O)N(CCCN)[C@@H](c2nc3cc(Cl)ccc3c(=O)n2Cc2ccccc2)C(C)C)cc1", "result_ITMP": 75.7}, {"compound": "C[C@H](N)Cn1ccc2cc(F)c(Cl)cc21", "result_ITMP": 50.7}, {"compound": "Cc1ccc(C(=O)C(C)CN2CCCCC2)cc1", "note": "(stereo not shown)", "result_ITMP": -4.52}, {"compound": "CN1CCC2=C(C1)c1ccccc1Cc1ccccc12", "result_ITMP": 52.7}, {"compound": "CCN(CC)CCOc1ccc2c(c1)C(=O)c1cc(OCCN(CC)CC)ccc1-2", "result_ITMP": 57.2}, {"compound": "C[C@]12CCC(=O)C=C1CC[C@@H]1[C@@H]2[C@@H](O)C[C@]2(C)C(=O)CC[C@@H]12", "result_ITMP": -4.8}, {"compound": "O=C(Nc1ccccc1)Nc1ccc(-c2ccc(C(=O)[C@@H]3CCC[C@H]3C(=O)O)cc2)cc1", "note": "[R4A_0000400_001 / SPE_K28861668]", "result_ITMP": -3.95}, {"compound": "CN(C)[C@@H](CCOc1cccc2ccccc12)c1ccccc1", "result_ITMP": 43.4}, {"compound": "CN/C(=N\\C#N)NCCSCc1nc[nH]c1C", "result_ITMP": -2.74}, {"compound": "CCCC(=O)[O-]", "result_ITMP": -6.95}, {"compound": "CN1[C@@H]2CC[C@H]1C[C@@H](OC(c1ccccc1)c1ccccc1)C2", "result_ITMP": 35.6}, {"compound": "Nc1nnc2[nH]c3ccccc3nc1-2", "result_ITMP": -7.77}, {"compound": "CC(=O)c1ccc2c(c1)N(CCCN1CCN(CCO)CC1)c1ccccc1S2", "result_ITMP": 74.4}, {"compound": "Cc1ccc(C(=O)Nc2ccc(S(=O)(=O)[O-])c3cc(S(=O)(=O)[O-])cc(S(=O)(=O)[O-])c23)cc1NC(=O)c1cccc(NC(=O)Nc2cccc(C(=O)Nc3cc(C(=O)Nc4ccc(S(=O)(=O)[O-])c5cc(S(=O)(=O)[O-])cc(S(=O)(=O)[O-])c45)ccc3C)c2)c1", "result_ITMP": -3.34}, {"compound": "O=C([O-])[C@H](CC(=O)N1C[C@H]2CCCC[C@H]2C1)Cc1ccccc1", "result_ITMP": -4.71}, {"compound": "COc1cc(N2CCOCC2)ccc1Nc1ncc(Cl)c(Nc2ccccc2NS(C)(=O)=O)n1", "result_ITMP": 51.4}, {"compound": "Cc1ccc(OC[C@@H](O)[C@H](C)NC(C)C)c2c1CCC2", "note": "(racemic)", "result_ITMP": 10.4}, {"compound": "O=c1[nH]c2ccccc2n1CCCN1CCN(C(c2ccccc2)c2ccccc2)CC1", "result_ITMP": 26.4}, {"compound": "OCCN1CCN(CCCN2c3ccccc3Sc3ccc(C(F)(F)F)cc32)CC1", "result_ITMP": 60.4}, {"compound": "Cn1nc(C(C)(C)C)cc1C(=O)N[C@@H](Cc1cccc(Cl)c1)C(=O)NCC#N", "result_ITMP": -8.49}, {"compound": "CCCCCCCC/C=C\\CCCCCCCC(=O)N[C@@H](CO)Cc1ccc(O)cc1", "result_ITMP": -1.63}, {"compound": "CN(C)CCOc1ccc(/C(=C(/CCCl)c2ccccc2)c2ccccc2)cc1", "result_ITMP": 20.4}, {"compound": "CSc1ccc(C(=O)c2nc(O)[nH]c2C)cc1", "result_ITMP": -1.45}, {"compound": "COc1ccc(NC(=O)c2ccc(-c3ccc(-c4noc(C)n4)cc3C)cc2)cc1N1CCN(C)CC1", "result_ITMP": 142}, {"compound": "CC1=C(/C=C/C(C)=C/C=C/C(C)=C/C(=O)O)C(C)(C)CCC1", "note": "[R4A_0003961_001 / SPE_K71879491]", "result_ITMP": 4.7}, {"compound": "C[C@H]1CC2C([C@@H](O)C[C@@]3(C)C2CC[C@]3(O)C(=O)COC(=O)CCC(=O)[O-])[C@@]2(C)C=CC(=O)C=C12", "note": "(stereo partly shown)", "result_ITMP": -6.49}, {"compound": "Clc1ccc2c(c1)C(N1CCNCC1)=Nc1ccccc1O2", "result_ITMP": 70}, {"compound": "CCOc1cc(C(=O)N2CCC(N3CCN(C)CC3)CC2)ccc1Nc1ncc2c(n1)N(C1CCCC1)c1ccccc1C(=O)N2C", "result_ITMP": 14.1}, {"compound": "COc1ccc2c(c1)N(C[C@H](C)CN(C)C)c1ccccc1S2", "result_ITMP": 53}, {"compound": "OC[C@@H](O)[C@@H](O)[C@@H](O)CO", "result_ITMP": -6.6}, {"compound": "Cn1nnnc1SCC1=C(C(=O)[O-])N2C(=O)[C@@H](NC(=O)[C@H](O)c3ccccc3)[C@H]2SC1", "result_ITMP": -1.4}, {"compound": "CN(C)CCC(c1ccc(Cl)cc1)c1ccccn1", "note": "(stereo not shown) [R4A_0004036_001 / SPE_A04553218]", "result_ITMP": 16}, {"compound": "COc1ccc(/C=C\\c2cc(OC)c(OC)c(OC)c2)cc1OP(=O)([O-])[O-]", "result_ITMP": 11.6}, {"compound": "COc1ccc(C[C@@H](C)[C@@H](C)Cc2ccc(OC)c(OC)c2)cc1OC", "result_ITMP": 6.63}, {"compound": "CC#C[C@@H](CC(=O)[O-])c1ccc(OCc2cccc(-c3ccc(C(F)(F)F)cc3)c2)cc1", "result_ITMP": 2.55}, {"compound": "Cc1ncc(NC(=O)c2ccc(CN3CCN(C)CC3)c(C(F)(F)F)c2)cc1Nc1nccc(-c2cccnc2)n1", "result_ITMP": 9.33}, {"compound": "Oc1ccc(OCc2ccccc2)cc1", "result_ITMP": -11.6}, {"compound": "Fc1ccc(-n2cc(CCCCN3CCC4(CC3)OCc3ccccc34)c3ccccc32)cc1", "result_ITMP": 26.9}, {"compound": "CC(C)(COP(=O)([O-])OP(=O)([O-])OC[C@H]1O[C@@H](n2cnc3c(N)ncnc32)[C@H](O)[C@@H]1OP(=O)([O-])O)[C@@H](O)C(=O)NCCC(=O)NCCS", "result_ITMP": -4.31}, {"compound": "CN1[C@@H]2CC[C@H]1C[C@@H](OC(=O)C(O)c1ccccc1)C2", "note": "(stereo partly shown)", "result_ITMP": -3.26}, {"compound": "CCn1c(-c2ccc(Cl)cc2)n[nH]c1=O", "result_ITMP": -4.76}, {"compound": "Cn1nccc1Nc1nccc(-c2ccn([C@H](CO)c3ccc(Cl)c(F)c3)c(=O)c2)n1", "note": "[R4A_0003897_001 / SPE_K86309810]", "result_ITMP": -3.82}, {"compound": "COCCOc1ccc2c(c1)ncn2-c1ccc2cccc(N3CCC(N)CC3)c2n1", "result_ITMP": 62.5}, {"compound": "NC(=O)C1=CN([C@@H]2O[C@H](COP(=O)([O-])OP(=O)([O-])OC[C@H]3O[C@@H](n4cnc5c(N)ncnc54)[C@H](O)[C@@H]3O)[C@@H](O)[C@H]2O)C=CC1", "result_ITMP": -10.8}, {"compound": "COc1cc(NC(=O)c2ccc(-c3ccc(Cl)cc3)o2)cc(OC)c1", "result_ITMP": 2.29}, {"compound": "c1cc(OCCN2CCCCC2)cc(-c2n[nH]c3ccc(-c4ncn[nH]4)cc23)c1", "result_ITMP": -0.52}, {"compound": "O=c1nc[nH]c2c([C@@H]3N[C@H](CO)[C@@H](O)[C@H]3O)c[nH]c12", "result_ITMP": -0.15}, {"compound": "CCOC(=O)c1cc2ccc(O)cc2oc1=O", "result_ITMP": -3.11}, {"compound": "Nc1ncnc2[nH]cnc12", "result_ITMP": -2.75}, {"compound": "C[C@H]1[C@H](C)CC[C@]2(C(=O)O)CC[C@]3(C)C(=CC[C@@H]4[C@@]5(C)C[C@@H](O)[C@H](O)[C@@](C)(CO)[C@@H]5CC[C@]43C)[C@H]12", "result_ITMP": -2.77}, {"compound": "COc1cc2c(cc1F)C(c1ccccc1Cl)=NC1=C(C)NNC1=N2", "result_ITMP": -1.52}, {"compound": "NC(=O)c1cc[n+](CC2=C(C(=O)[O-])N3C(=O)[C@@H](NC(=O)[C@@H](c4ccccc4)S(=O)(=O)[O-])[C@H]3SC2)cc1", "result_ITMP": 4.59}, {"compound": "NC(=O)[C@@H]1CC[C@@H]2CN1C(=O)N2OS(=O)(=O)[O-]", "result_ITMP": -0.26}, {"compound": "CNCC/C=C/c1cccnc1", "result_ITMP": -4.64}, {"compound": "COc1ccc(COc2ccc(Cc3cnc(N)nc3N)cc2OC)cc1", "result_ITMP": -3.18}, {"compound": "NC1C[C@H]1c1ccccc1", "note": "(stereo partly shown)", "result_ITMP": -1.26}, {"compound": "c1ccc(CN(CC2=NCCN2)c2ccccc2)cc1", "result_ITMP": 16.9}, {"compound": "CN(C)CCNc1nc2cc(O)ccc2c2c1C(=O)c1ccccc1-2", "result_ITMP": 76.7}, {"compound": "CN1CCN(C2=Cc3ccccc3Oc3ccc(Cl)cc32)CC1", "result_ITMP": 61.3}, {"compound": "CCOc1cc2ncc(C#N)c(Nc3ccc(OCc4cccc(F)c4)c(Cl)c3)c2cc1NC(=O)/C=C/CN(C)C", "result_ITMP": -0.47}, {"compound": "COc1ccc2cc1Oc1ccc(cc1)C[C@H]1c3cc(c(OC)cc3CCN1C)Oc1c(OC)c(OC)cc3c1[C@H](C2)N(C)CC3", "result_ITMP": 17.4}, {"compound": "CCC[C@@H]1C[C@@H](C(=O)N[C@@H]([C@H]2O[C@H](SC)[C@H](OP(=O)(O)O)[C@@H](O)[C@H]2O)[C@H](C)Cl)N(C)C1", "result_ITMP": -1.73}, {"compound": "O=C1OC2(c3cc(I)c([O-])c(I)c3Oc3c2cc(I)c([O-])c3I)c2c(Cl)c(Cl)c(Cl)c(Cl)c21", "result_ITMP": -9.57}, {"compound": "COCCCC/C(=N\\OCCN)c1ccc(C(F)(F)F)cc1", "result_ITMP": 48.9}, {"compound": "C=C1CC[C@H](O)C/C1=C/C=C1\\CCC[C@]2(C)[C@@H]([C@H](C)CCCC(C)(C)O)CC[C@@H]12", "result_ITMP": -0.38}, {"compound": "OC[C@H]1O[C@@](CO)(O[C@H]2O[C@H](CO)[C@@H](O)[C@H](O)[C@H]2O)[C@@H](O)[C@@H]1O", "result_ITMP": -5.71}, {"compound": "CN1[C@@H]2CC[C@H]1C[C@@H](OC(=O)c1c[nH]c3ccccc13)C2.CN1[C@@H]2CC[C@H]1C[C@H](OC(=O)c1c[nH]c3ccccc13)C2", "result_ITMP": 19.1}, {"compound": "O=S(=O)(OC[C@H]1O[C@@](COS(=O)(=O)[O][Al]([OH])[OH])(O[C@H]2O[C@H](COS(=O)(=O)[O][Al]([OH])[OH])[C@@H](OS(=O)(=O)[O][Al]([OH])[OH])[C@H](OS(=O)(=O)[O][Al]([OH])[OH])[C@H]2OS(=O)(=O)[O][Al]([OH])[OH])[C@@H](OS(=O)(=O)[O][Al]([OH])[OH])[C@@H]1OS(=O)(=O)[O][Al]([OH])[OH])[O][Al]([OH])[OH]", "result_ITMP": 6.9}, {"compound": "C[C@@H](O)[C@H]1C(=O)N2C(C(=O)[O-])=C(S[C@@H]3CN[C@H](C(=O)Nc4cccc(C(=O)O)c4)C3)[C@H](C)[C@H]12", "result_ITMP": -0.24}, {"compound": "O=C(Nc1ccccc1)Nc1ccc(-c2ccc(C(=O)[C@@H]3CCC[C@H]3C(=O)O)cc2)cc1", "note": "[R4A_0000400_001 / SPE_K81614372]", "result_ITMP": -1.59}, {"compound": "CC1(C)CCC[C@]2(C)[C@H]3CC(=O)O[C@]3(C)CC[C@@H]12", "result_ITMP": 1.48}, {"compound": "CCC(=O)O[C@@H](OP(=O)(CCCCc1ccccc1)CC(=O)N1C[C@H](C2CCCCC2)C[C@H]1C(=O)[O-])C(C)C", "note": "(stereo partly shown)", "result_ITMP": -3.03}, {"compound": "CN1C[C@@H]2CN(c3ccc(-c4ccccc4)nn3)C[C@@H]2C1", "result_ITMP": -1.43}, {"compound": "CN1CCN(C2=Nc3ccccc3Sc3ccc(Cl)cc32)CC1", "result_ITMP": 26.7}]}]}
